From PubChem BioAssay (NCI)
Compounds without any hit were thinned out: in the full panel of roughly 79,000, 15% have a hit. Activity calls are given as the source filed them. No stated cut-off is given here; in the data, active means growth inhibition above about 70%; inactive means the rest.

Test: NCI Yeast Anticancer Drug Screen. Data for the rad50 strain (AID 155);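 further: 0% = growth of vehicle-only cultures of the same strain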
Details: S. cerevisiae rad50 strain growth inhibition; at 50.0 µM; active compounds read high
How it was run: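 Readout: growth inhibition relative to vehicle-treated cultures. Compound exposure was carried out in a genetically defined yeast strain deficient in DNA damage repair.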

With `CC(C)CCNC(=O)CS(=O)(=O)c1ccc(N)cc1` as the compound, how does the growth inhibition read?
Its growth inhibition is -2.15% (inactive).

With `CCCCCCC1N(C(C#N)c2ccccc2)CCCN1C(C#N)c1ccccc1` (stereo not given) as the compound, how does the growth inhibition read?
Its growth inhibition is 19.8% (inactive).

With `NNC(=O)CCCO` as the compound, how does the growth inhibition read?
The growth inhibition was -33.9% (inactive).

For `O=P(O)(c1cc(Cl)cc(Cl)c1)c1cc(Cl)cc(Cl)c1`, which growth inhibition is on record?
Its growth inhibition is 2.05% (inactive).

With `CC(=O)OC1CN(c2ccccc2)CC(OC(C)=O)CN(c2ccccc2)C1` (stereo not given) as the compound, how does the growth inhibition read?
Its growth inhibition is 38.5% (inactive).

With `CC(C)NCCN` as the compound, how does the growth inhibition read?
Its growth inhibition is 17.4% (inactive).

Which growth inhibition does the source give for `Cc1cc(N=Nc2c(O)c3ccccc3[nH]c2=O)ccc1N=Nc1ccc(C(=O)O)cc1` here?
The growth inhibition was 1.65% (inactive).

With `Cc1ccc(S(=O)(=O)NCCC(Cl)(Cl)Cl)cc1` as the compound, how does the growth inhibition read?
The growth inhibition was 21.6% (inactive).

Which growth inhibition does the source give for `Cc1ccc(S(=O)(=O)c2ccc(C)cc2C(=O)O)cc1` here?
Its growth inhibition is -8.6% (inactive).

With `Cc1ccc(C(=O)Nc2ccc(CP(=O)(O)O)cc2CP(=O)(O)O)cc1N` as the compound, how does the growth inhibition read?
Its growth inhibition is -25.1% (inactive).

Which growth inhibition does the source give for `CC(=O)Nc1cc(C)c(C(=O)O)c(C)c1` here?
Its growth inhibition is -26.5% (inactive).

For `CCc1c(Cc2[nH]c(C=O)c(C)c2CC)[nH]c(C=O)c1C`, which growth inhibition is on record?
Its growth inhibition is 6.85% (inactive).

With `COc1cc(C2=N/C(=C\c3cccc([N+](=O)[O-])c3)C(=O)O2)cc(OC)c1OC` as the compound, how does the growth inhibition read?
The growth inhibition was -0.45% (inactive).

Which growth inhibition does the source give for `Cc1cccc2c1C(=O)OC2(c1cccc2ccccc12)c1cccc2ccccc12` here?
Its growth inhibition is -16.4% (inactive).

With `CCN(CC)CCOc1ccc(/C=C(\C#N)c2ccc(OCCN(CC)CC)cc2)cc1` as the compound, how does the growth inhibition read?
Its growth inhibition is 56.5% (inactive).

For `O=C1CC(=O)N2C=CC=CC2N1` (stereo not given), which growth inhibition is on record?
Its growth inhibition is -14.8% (inactive).

Which growth inhibition does the source give for `S=c1[nH]c2ccccc2n1CCc1ccncc1` here?
Its growth inhibition is -6.8% (inactive).

With `C/C(=N/NC(N)=O)C(=O)O` as the compound, how does the growth inhibition read?
The growth inhibition was -0.15% (inactive).

Which growth inhibition does the source give for `CCN1CSC(=S)N(Cc2ccccc2)C1` here?
Its growth inhibition is 16.9% (inactive).

With `O=C=Nc1ccc(Cl)c(Cl)c1` as the compound, how does the growth inhibition read?
The growth inhibition was -19.9% (inactive).

With `CCOC(=O)NC(Nc1cccc(F)c1)(C(F)(F)F)C(F)(F)F` as the compound, how does the growth inhibition read?
Its growth inhibition is 16.8% (inactive).

For `CC(=O)Nc1ccc(NC(=O)Nc2cccc(Cl)c2C)cc1`, which growth inhibition is on record?
The growth inhibition was 2.75% (inactive).

For `CCN(CC)C1=Nc2ccccc2N(c2ccccc2)C(SC)=C1`, which growth inhibition is on record?
The growth inhibition was -1.4% (inactive).

Which growth inhibition does the source give for `O=C(N/N=C\c1ccc(Cl)cc1Cl)c1ccc(F)cc1` here?
The growth inhibition was -10.5% (inactive).

Which growth inhibition does the source give for `Cc1ccc(N=Nc2c(C)nc(N)nc2C)cc1` here?
The growth inhibition was 7.5% (inactive).

With `CCCOC1CC(C)C(O)C(C)C1` (stereo not given) as the compound, how does the growth inhibition read?
Its growth inhibition is 24.6% (inactive).

With `COc1cc(C2C3=C(COC3=O)OC(C)(C)Oc3cc4c(cc32)OCO4)cc(OC)c1O` (stereo not given) as the compound, how does the growth inhibition read?
Its growth inhibition is 55.7% (inactive).

With `O=C(O)c1cc(=O)c2[nH]c3ccccc3c2s1` as the compound, how does the growth inhibition read?
The growth inhibition was -5.2% (inactive).

With `O=C(O)CCCC1(CCCC(=O)O)OCCO1` as the compound, how does the growth inhibition read?
The growth inhibition was 9.6% (inactive).

Which growth inhibition does the source give for `CC(C)(C)C1CCC2c3c([nH]c4ccccc34)C3C(=O)N(c4ccc(Cl)cc4)C(=O)C3C2C1` (stereo not given) here?
The growth inhibition was 37.6% (inactive).

Which growth inhibition does the source give for `Cc1cc(C)c(C(C=O)c2ccccc2)c(C)c1` (stereo not given) here?
The growth inhibition was 18.6% (inactive).

Which growth inhibition does the source give for `COC(=O)c1cc(Cl)ccc1NC(=O)C1CCCCC1` here?
Its growth inhibition is 4.75% (inactive).

Which growth inhibition does the source give for `CCOC(=O)NC(CC)CO` (stereo not given) here?
The growth inhibition was -13.1% (inactive).

Which growth inhibition does the source give for `O=C(C(c1ccccc1)C(C(=O)N(Cc1ccccc1)Cc1ccccc1)c1ccccc1)N(Cc1ccccc1)Cc1ccccc1` (stereo not given) here?
The growth inhibition was -44.8% (inactive).

With `CN1C(=O)C(=O)N2c3ccc(Cl)cc3C3(c4ccccc4)N=CC12O3` (stereo not given) as the compound, how does the growth inhibition read?
The growth inhibition was 9.3% (inactive).

Which growth inhibition does the source give for `Nc1ccc2c(=O)[nH][nH]c2c1` here?
Its growth inhibition is -26.6% (inactive).

With `NC(=O)c1cc(Br)ccc1O` as the compound, how does the growth inhibition read?
The growth inhibition was 11.2% (inactive).

For `Cn1nc(C(=O)NN)c(=O)[nH]c1=O`, which growth inhibition is on record?
The growth inhibition was 10.9% (inactive).

For `OC(CSCc1ccccc1)c1ccccc1` (stereo not given), which growth inhibition is on record?
Its growth inhibition is -17.8% (inactive).

With `CC(=O)NC1C(SC(=O)NCCCl)OC(COC(C)=O)C(OC(C)=O)C1OC(C)=O` (stereo not given) as the compound, how does the growth inhibition read?
The growth inhibition was -7.75% (inactive).

Test: NCI Yeast Anticancer Drug Screen. Data for the mec2-1 strain (AID 157)
Details: S. cerevisiae mec2-1 strain, at 50.0 µM, active compounds read high
How it was run: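 Readout is yeast growth inhibition, normalised to vehicle-treated controls, in the mec2-1 strain exposed to compound.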

Which growth inhibition does the source give for `CC(C)CCNC(=O)CS(=O)(=O)c1ccc(N)cc1` here?
Its growth inhibition is -3.05% (inactive).

For `CCCCCCC1N(C(C#N)c2ccccc2)CCCN1C(C#N)c1ccccc1` (stereo not given), which growth inhibition is on record?
Its growth inhibition is 14.2% (inactive).

Which growth inhibition does the source give for `NNC(=O)CCCO` here?
The growth inhibition was -24% (inactive).

For `O=P(O)(c1cc(Cl)cc(Cl)c1)c1cc(Cl)cc(Cl)c1`, which growth inhibition is on record?
The growth inhibition was -7.45% (inactive).

Which growth inhibition does the source give for `CC(=O)OC1CN(c2ccccc2)CC(OC(C)=O)CN(c2ccccc2)C1` (stereo not given) here?
The growth inhibition was 3.95% (inactive).

Which growth inhibition does the source give for `CC(C)NCCN` here?
The growth inhibition was 0.3% (inactive).

Which growth inhibition does the source give for `Cc1cc(N=Nc2c(O)c3ccccc3[nH]c2=O)ccc1N=Nc1ccc(C(=O)O)cc1` here?
Its growth inhibition is -9.15% (inactive).

With `Cc1ccc(S(=O)(=O)NCCC(Cl)(Cl)Cl)cc1` as the compound, how does the growth inhibition read?
Its growth inhibition is 6.8% (inactive).

Which growth inhibition does the source give for `Cc1ccc(S(=O)(=O)c2ccc(C)cc2C(=O)O)cc1` here?
The growth inhibition was -19.3% (inactive).

For `Cc1ccc(C(=O)Nc2ccc(CP(=O)(O)O)cc2CP(=O)(O)O)cc1N`, which growth inhibition is on record?
The growth inhibition was -14.8% (inactive).

For `CC(=O)Nc1cc(C)c(C(=O)O)c(C)c1`, which growth inhibition is on record?
Its growth inhibition is -19.4% (inactive).

Which growth inhibition does the source give for `CCc1c(Cc2[nH]c(C=O)c(C)c2CC)[nH]c(C=O)c1C` here?
The growth inhibition was -11.9% (inactive).

With `COc1cc(C2=N/C(=C\c3cccc([N+](=O)[O-])c3)C(=O)O2)cc(OC)c1OC` as the compound, how does the growth inhibition read?
Its growth inhibition is -7.25% (inactive).

Which growth inhibition does the source give for `Cc1cccc2c1C(=O)OC2(c1cccc2ccccc12)c1cccc2ccccc12` here?
The growth inhibition was 3.9% (inactive).

Which growth inhibition does the source give for `CCN(CC)CCOc1ccc(/C=C(\C#N)c2ccc(OCCN(CC)CC)cc2)cc1` here?
The growth inhibition was 28.6% (inactive).

For `O=C1CC(=O)N2C=CC=CC2N1` (stereo not given), which growth inhibition is on record?
Its growth inhibition is -21.6% (inactive).

With `S=c1[nH]c2ccccc2n1CCc1ccncc1` as the compound, how does the growth inhibition read?
Its growth inhibition is -15.1% (inactive).

With `C/C(=N/NC(N)=O)C(=O)O` as the compound, how does the growth inhibition read?
Its growth inhibition is 10.7% (inactive).

With `CCN1CSC(=S)N(Cc2ccccc2)C1` as the compound, how does the growth inhibition read?
Its growth inhibition is 6.3% (inactive).

With `O=C=Nc1ccc(Cl)c(Cl)c1` as the compound, how does the growth inhibition read?
Its growth inhibition is -29.4% (inactive).

For `CCOC(=O)NC(Nc1cccc(F)c1)(C(F)(F)F)C(F)(F)F`, which growth inhibition is on record?
The growth inhibition was -9.05% (inactive).

For `CC(=O)Nc1ccc(NC(=O)Nc2cccc(Cl)c2C)cc1`, which growth inhibition is on record?
Its growth inhibition is -0.35% (inactive).

Which growth inhibition does the source give for `CCN(CC)C1=Nc2ccccc2N(c2ccccc2)C(SC)=C1` here?
The growth inhibition was -6.9% (inactive).

With `O=C(N/N=C\c1ccc(Cl)cc1Cl)c1ccc(F)cc1` as the compound, how does the growth inhibition read?
Its growth inhibition is -10.8% (inactive).

Which growth inhibition does the source give for `Cc1ccc(N=Nc2c(C)nc(N)nc2C)cc1` here?
The growth inhibition was 13.9% (inactive).

With `CCCOC1CC(C)C(O)C(C)C1` (stereo not given) as the compound, how does the growth inhibition read?
The growth inhibition was -4.15% (inactive).

With `COc1cc(C2C3=C(COC3=O)OC(C)(C)Oc3cc4c(cc32)OCO4)cc(OC)c1O` (stereo not given) as the compound, how does the growth inhibition read?
Its growth inhibition is -3.6% (inactive).

With `O=C(O)c1cc(=O)c2[nH]c3ccccc3c2s1` as the compound, how does the growth inhibition read?
Its growth inhibition is -17.9% (inactive).

For `O=C(O)CCCC1(CCCC(=O)O)OCCO1`, which growth inhibition is on record?
The growth inhibition was -4.45% (inactive).

For `CC(C)(C)C1CCC2c3c([nH]c4ccccc34)C3C(=O)N(c4ccc(Cl)cc4)C(=O)C3C2C1` (stereo not given), which growth inhibition is on record?
The growth inhibition was -20% (inactive).

Which growth inhibition does the source give for `Cc1cc(C)c(C(C=O)c2ccccc2)c(C)c1` (stereo not given) here?
The growth inhibition was 2.85% (inactive).

Which growth inhibition does the source give for `COC(=O)c1cc(Cl)ccc1NC(=O)C1CCCCC1` here?
The growth inhibition was 15.8% (inactive).

For `CCOC(=O)NC(CC)CO` (stereo not given), which growth inhibition is on record?
Its growth inhibition is -22.9% (inactive).

Which growth inhibition does the source give for `O=C(C(c1ccccc1)C(C(=O)N(Cc1ccccc1)Cc1ccccc1)c1ccccc1)N(Cc1ccccc1)Cc1ccccc1` (stereo not given) here?
The growth inhibition was 7% (inactive).

Which growth inhibition does the source give for `CN1C(=O)C(=O)N2c3ccc(Cl)cc3C3(c4ccccc4)N=CC12O3` (stereo not given) here?
Its growth inhibition is 3.05% (inactive).

With `Nc1ccc2c(=O)[nH][nH]c2c1` as the compound, how does the growth inhibition read?
Its growth inhibition is -40.5% (inactive).

With `NC(=O)c1cc(Br)ccc1O` as the compound, how does the growth inhibition read?
The growth inhibition was -12.7% (inactive).

Which growth inhibition does the source give for `Cn1nc(C(=O)NN)c(=O)[nH]c1=O` here?
Its growth inhibition is -6.75% (inactive).

For `OC(CSCc1ccccc1)c1ccccc1` (stereo not given), which growth inhibition is on record?
The growth inhibition was 2.45% (inactive).

Which growth inhibition does the source give for `CC(=O)NC1C(SC(=O)NCCCl)OC(COC(C)=O)C(OC(C)=O)C1OC(C)=O` (stereo not given) here?
Its growth inhibition is -8.6% (inactive).
